# Tb PYK inh: inhibitors of Trypanosoma brucei pyruvate kinase. Q57TT1. TbPYK enzyme, Kinase-Glo Plus ATP luminescence, 45 min. Potency, µM (top dose mostly 76.8 µM), without a hit: at the top dose activity, negative = inhibition, most hits filed as inhibitors. actives 0.12% (n = 410,000); also: nearly all actives have a fitted effect of over 50% in size
#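 TbPYK + substrate in 50 mM TEA pH 7.2, 100 mM KCl, 10 mM MgCl2, 0.05% BSA, 0.01% Tween-20; cpd pinned; ADP 130 uM final; 45 min RT; Kinase-Glo Plus 10 min; luminescence endpoint.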
# LmPK inh: blocks Leishmania mexicana pyruvate kinase activity | Q27686 | purified LmPK, Kinase-Glo ATP luminescence, 1 h | Potency, µM (top dose mostly 57.5 µM), for inactives: at the top dose activity change, negative = inhibition, hits mostly inhibitors | actives 0.37% (n = 290,000) | AID 1721
# Target sequence (Q27686 whole entry, looked up): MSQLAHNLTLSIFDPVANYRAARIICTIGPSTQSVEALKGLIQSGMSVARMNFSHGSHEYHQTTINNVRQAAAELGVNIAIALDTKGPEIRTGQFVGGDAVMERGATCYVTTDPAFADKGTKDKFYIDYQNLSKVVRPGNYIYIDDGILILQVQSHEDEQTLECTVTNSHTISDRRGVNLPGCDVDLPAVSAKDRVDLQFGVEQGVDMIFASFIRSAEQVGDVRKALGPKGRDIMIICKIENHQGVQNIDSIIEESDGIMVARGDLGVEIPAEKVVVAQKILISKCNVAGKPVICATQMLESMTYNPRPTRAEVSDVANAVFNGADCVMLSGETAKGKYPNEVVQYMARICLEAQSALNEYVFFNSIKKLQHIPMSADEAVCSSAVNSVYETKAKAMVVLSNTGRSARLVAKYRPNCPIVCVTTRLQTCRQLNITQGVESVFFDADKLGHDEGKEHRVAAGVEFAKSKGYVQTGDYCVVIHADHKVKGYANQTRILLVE
#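 Kinase-Glo luminescence read after 1 h RT reaction of 0.1 nM LmPK with 0.5 mM PEP and 0.1 mM ADP. Activity scaled between uninhibited and enzyme-free controls.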
# Giardia FBPA inh-1: blocks Giardia fructose-bisphosphate aldolase activity; A8B2U2; Potency, µM (highest dose often 59.6 µM), without a hit: at the top dose activity, negative = inhibition, hits mostly inhibitors; purified Giardia FBPA; AID 2451; actives 0.71% (n = 290,000); also: nearly all actives have a fitted effect of over 55% in size
#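 40 nM FBPA preincubated 10 min at RT with compound (up to 57.5 uM final), then substrate plus GAPDH/TPI/NAD/arsenate coupling and diaphorase/resazurin added. Fluorescence read after 20 min at RT, 525/598 nm.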
# RE007 growth inh: less growth of the S. pombe RE007 Vpr strain; S. pombe RE007 Vpr strain, BacTiter-Glo ATP luminescence, 24 h; Potency, µM (series often up to 92.2 µM), inactives show at the highest dose activity change, negative = less growth, usual class: inhibitors; actives 0.21% (n = 360,000); AID 651644; active = well fitted falling curve with a large enough effect; inconclusive = small, poorly fitted or top-dose-only effect; inactive = no such curve, though single readings can be large or run the other way; also: nearly all actives have a fitted effect of over 50% in size
#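 Fission yeast RE007 carrying one integrated HIV-1 vpr copy, seeded at OD 0.01 in PMG+AL medium with 23 nL pinned compound. Grown 24 h at 30 degrees; viability read by BacTiter-Glo luminescence after 5 min.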
# Giardia growth: Giardia lamblia growth inhibition. Giardia lamblia trophozoite growth inhibition. AID 2785. shares compounds with Giardia FBPA inh-1. Potency, µM (top dose mostly 57.5 µM), for inactives: top-dose activity change, negative = inhibition, actives largely listed as inhibitors. actives 5% (n = 1,500);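 also: trophozoites exposed to compound for 48 h at 37 °C; nearly all actives have a fitted effect of over 70% in size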
# Mammalian tox: mammalian cytotoxicity of Giardia aldolase inhibitor hits; shares compounds with Giardia FBPA inh-1; mammalian cell viability counter-screen, qHTS; actives 4% (n = 1,500); Potency, µM (doses to about 57.5 µM), inactives show top-dose viability change, negative = toxicity, most hits filed as inhibitors;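 also: Chinese hamster ovary cells used as mammalian cytotoxicity surrogate; viability measured as cellular ATP by luminescence; compound exposure lasted 48 h before reading; nearly all actives have a fitted effect of over 60% in size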
# Giardia FBPA inh-2: confirmation of Giardia fructose-bisphosphate aldolase inhibitors; shares compounds with Giardia FBPA inh-1; purified Giardia aldolase enzyme activity, qHTS; Potency, µM (series often up to 57.5 µM), for the others: at the highest dose activity change, negative = inhibition, usual class: inhibitors; actives 5% (n = 1,500); also: nearly all actives have a fitted effect of over 45% in size
# Rabbit FBPA inh: selectivity test for Giardia aldolase inhibitors: rabbit aldolase; shares compounds with Giardia FBPA inh-1; Rabbit muscle FBPA enzyme inhibition, selectivity counter-screen; Potency, µM (titrated, usually from 57.5 µM), inactives show at the top dose activity, negative = inhibition, usual class: inhibitors; actives 4% (n = 1,500); AID 2794; also: nearly all actives have a fitted effect of over 60% in size
# GAPDH counter: GAPDH inhibition flagged for Giardia aldolase hits; shares compounds with Giardia FBPA inh-1; GAPDH coupling enzyme counterscreen, biochemical, qHTS; actives 6% (n = 1,500); Potency, µM (series often up to 57.5 µM), inactives show top-dose activity change, negative = inhibition, usual class: inhibitors; also: nearly all actives have a fitted effect of over 55% in size
# * hit, by the source's call; ? = inconclusive; . = no result given; [ ] = dose if it differs, or a comment. Most compounds without a hit are left out; they make up all but 0.95% or so of the library. Unless noted, calls follow the shape of the dose curve; as a rule, active = well fitted curve in the direction sought with a large enough effect; inconclusive = small, poorly fitted or top-dose-only effect, or another doubt; inactive = no such curve, though single readings can be large; an effect the other way counts as inactive or inconclusive. % is scaled to controls: 0 for no effect and ±100 for the full control effect; potency is read from the fitted curve at half-maximal effect.
SMILES,Tb PYK inh,LmPK inh,Giardia FBPA inh-1,RE007 growth inh,Giardia growth,Mammalian tox,Giardia FBPA inh-2,Rabbit FBPA inh,GAPDH counter
Nn1c(SCC(=O)Nc2cccc(C(F)(F)F)c2)nncc1=O,-9%,-10%,25µM*,7%,-9%[10.4 µM],-8%,-4%,-7%,0%
CCCCCCCCn1cnc2c(N)c(C)c(C)cc21,3%,0%,-2%,?,.,.,.,.,.
O=c1c(CN2CCN(c3cccc(Cl)c3)CC2)coc2c(Cl)cc(Cl)cc12,3%,3%,1%,-8%,.,.,.,.,.
Cn1nnnc1SCC1=C(C(=O)O)N2C(=O)[C@@H](NC(=O)[C@H](OC=O)c3ccccc3)[C@H]2SC1,0%,.,.,.,.,.,.,.,.
COc1ccc(Br)cc1CN1CCN(C(=O)c2ccco2)CC1,1%,1%,28µM*,57%,?,-7%,2%,0%,-4%
CC(C)=CCC/C(C)=C/CO/N=C1/C[C@@H](O)[C@@H](O)[C@@H]2[C@@H]3C(=O)N(C[C@@H]4CCCO4)C(=O)[C@H]3CC[C@H]12,.,.,-2%[12.9 µM],.,.,.,.,.,.
Cc1nccn1CC1CCc2c(c3ccccc3n2C)C1=O (stereo unspecified),-10%,-14%,20µM*,17%[18.4 µM],11%[10.4 µM],-1%,5%,4%,16%
CCC(=O)OC1[C@@H](N2CCCCC2)C[C@H]2[C@@H]3CC[C@H]4C[C@H](OC(C)=O)[C@@H](N5CCCCC5)C[C@]4(C)[C@H]3CC[C@]12C (stereo partly specified),0%,.,.,.,.,.,.,.,.
CCCCCn1cnc2c(=S)nc(N)[nH]c21,-22%,-19%,2.8µM*,.,97%,-9%,3%,3%,13%
COC(=O)c1cnc(NNS(=O)(=O)c2ccc(Cl)cc2)nc1C(F)(F)F,-17%,2%,16µM*,2%,-3%,-7%,-6%,2%,4%
COc1ccc(NC(=O)c2nc(-c3ccc(C)cc3)n3c2CCCCC3)cc1,-7%,.,.,.,.,.,.,.,.
Cc1[nH]c(=S)c(C#N)c(-c2ccccc2)c1C(=O)Nc1ccccc1,?,13%,?,15%,.,.,.,.,.
COc1cc2c(cc1/C=C/C(=O)O)OC(C)C2 (stereo unspecified),5%,3%,8%,12%,.,.,.,.,.
O=C(NC(=S)Nc1ccccc1[N+](=O)[O-])c1ccco1,7%,0%,16µM*,-20%,35µM*,1%,-2%,-7%,3%
FC(F)(F)c1ccnc(NCc2ccc(Cl)cc2)n1,0%,-1%,-1%,-17%,.,.,.,.,.
C[C@H](NC(=O)[C@H]1N2C(=O)c3ccccc3C2SC1(C)C)C(=O)N1CCCCC1 (stereo partly specified),-11%,-1%,20µM*,-3%,16%,6%,-14%,-11%,?
CC(=O)c1cc(NC(=O)c2ccccc2)c(=O)oc1C,-14%,-11%,1%,-5%,.,.,.,.,.
CSc1cccc(NC(=S)N2CCC(N(C)C3CCCCC3)CC2)c1,-3%,-2%,13µM*,-8%,?,-8%,-5%,-2%,3%
C=CC[C@@](C(C)=O)(C(=O)OC)C(NC(=O)OC(C)(C)C)c1ccccc1 (stereo partly specified),.,.,2%,.,.,.,.,.,.
Cc1cccc(NCCC(=O)c2ccc(Br)cc2)c1,-5%,-4%,5%,?,.,.,.,.,.
COc1ccccc1-c1n[nH]c(=S)n1N,-13%,1%,16µM*,4%,12%,-10%,4%,6%,8%
S=c1[nH]nc(COc2ccc3c(c2)OCO3)n1-c1ccccc1,?,?,6%,2%,.,.,.,.,.
O=C(O)CCC1CCCC1,.,.,4%,.,.,.,.,.,.
CCCCC[C@H](O)/C=C/[C@@H]1[C@H](C/C=C\CCCC(=O)O)[C@@H](O)C[C@H]1O,.,.,1%,.,.,.,.,.,.
CCN(CC)C(=O)c1c(C)[nH]c(=S)c(C#N)c1-c1ccco1,5.6µM*,52%,10µM*,19%,1%,1%,5%,-3%,8%
SMILES,Tb PYK inh,LmPK inh,Giardia FBPA inh-1,RE007 growth inh,Giardia growth,Mammalian tox,Giardia FBPA inh-2,Rabbit FBPA inh,GAPDH counter
COc1ccc(/C=N/NC2=NS(=O)(=O)c3ccccc32)cc1,-3%,-3%,4.5µM*,6%,-7%[10.4 µM],5%,9%,16%,6%
CCOC(=O)Cc1c[nH]c(=S)[nH]c1=O,-7%,-1%,18µM*,-1%,9%[10.4 µM],14%,5%,9%,7%
O=C(O)c1cc(Br)ccn1,3%,-2%[11.5 µM],16µM*,-10%,-8%[10.4 µM],9%,1%,0%,4%
CN(CCCCCCN(C)Cc1ccccc1O)Cc1ccccc1O,22%,-7%,28µM*,-16%,?,-9%,2%,3%,6%
CC(C)(C)CC(C)(C)NCC(=O)Nc1c2c(nc3ccccc13)CCC2,9%,3%,4.5µM*,-12%,73%,3%,7%,12%,10%
CCN(CC(=O)Nc1ccccc1OC)CC(=O)Nc1ccccc1C(F)(F)F,6%,3%,-5%,-2%,.,.,.,.,.
CC(NC(=O)c1ccc2c(c1)sc1nc(-c3ccc(F)cc3)cn12)C12CC3CC(CC(C3)C1)C2 (stereo unspecified),2%,.,.,.,.,.,.,.,.
CC(=O)N1CCc2c(sc3c2c(=O)n(-c2ccccc2)c(=O)n3CC(=O)NCC2CCCO2)C1 (stereo unspecified),-7%,7%,10µM*,23%,-4%[38.3 µM],-13%,-27%,-15%,-9%
COc1cccc(-c2ccc3ncnc(NCCNC(C)=O)c3c2)c1,.,.,2%,.,.,.,.,.,.
Fc1ccc(CN2CCN(C(c3ccccc3)c3ccccc3)CC2)cc1,-4%,-6%,25µM*,-4%,?,19%,-1%,12%,-5%
NC(=O)c1c(NC(=O)c2c(F)cccc2F)sc2c1CCN(Cc1ccccc1)C2,-1%,5%,?,-3%,.,.,.,.,.

# High-throughput results: PubChem BioAssay, National Center for Advancing Translational Sciences (NCATS)
